Compound activity (PubChem BioAssay)
MARV entry inh – qHTS for inhibitors of binding or entry into cells for Marburg Virus; Marburg virus pseudotyped entry inhibition, cell reporter; Potency, µM (series often up to 37.8 µM), hits mostly inhibitors; actives 1.8% (n = 300,000); AID 540276, 2011; calls by dose curve; tested in HEK293 cells
HCMV inh – qHTS Assay for inhibitors of the human cytomegalovirus (HCMV) | HFF cells, HCMV-luciferase reporter, 72 h; active compounds read low | activity change, negative = inhibition, % at 57.5 µM | actives 4.5% (n = 410,000) | AID 1259415, 2018; in the data active = activity change below about -60%; inconclusive = no clear call, values can overlap the other calls; inactive = above about -39%
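After 16 h attachment at 37C, HFF cells received test compound and HCMV-luciferase (1 PFU/cell); reporter luminescence read 72 h later, data normalized against buffer-only and known inhibitor Salinomycin.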
LASV entry inh – qHTS for Inhibitors of binding or entry into cells for Lassa Virus. Potency, µM (series often up to 37.9 µM), actives largely listed as inhibitors. actives 1.2% (n = 300,000). Lassa virus pseudotype entry inhibition, cell reporter; calls by dose curve; tested in HEK293 cells; also: nearly all actives have a fitted effect of over 50% in size
FMDV inh – High Throughput Screening for Foot and Mouth Disease Virus Antivirals; Potency, µM (series often up to 57.9 µM), hits mostly inhibitors; FMDV antiviral cell-based qHTS; AID 1159524, 2015; actives 1.2% (n = 410,000); calls by dose curve; tested in HEK293T cells; also: read-out not given here; nearly all actives have a fitted effect of over 45% in size
Of the large screens only hits and unclear results are named; the others gave an inactive call. This is a sample that favours compounds with a hit; in the whole collection about 6.2% have one here.

CCn1cc(CN2CCC(C(=O)Nc3cccc(-c4cccc(F)c4)c3)CC2)cn1	HCMV inh -63
COc1cccc(-c2cc3nc(-c4ccccc4)cc(N4CCN(C(=O)c5ccoc5)CC4)n3n2)c1	HCMV inh -104, FMDV inh 32µM (no result: MARV entry inh, LASV entry inh)
CC1CCCCN1C(=O)CSc1nc2ccccc2nc1Cc1ccccc1 (stereo not drawn)	HCMV inh -71.8, LASV entry inh inconclusive (no result: MARV entry inh)
COc1cc(CNCCCO)ccc1OCC(=O)NC(C)(C)C	none
COC(=O)CCc1ccc(OCC(O)CNC(C)C)cc1 (stereo not drawn)	HCMV inh -64.2 (no result: MARV entry inh, LASV entry inh)
CCC(=O)Nc1ccccc1-c1nc2ccccc2n(C(CC)C(=O)Nc2cccc(Cl)c2)c1=O (stereo not drawn)	HCMV inh -108, FMDV inh inconclusive
CSc1ncccc1C(=O)N1CCN(S(=O)(=O)c2ccc3ccccc3c2)CC1	HCMV inh -83 (no result: MARV entry inh, LASV entry inh)
Cc1ccc(Sc2ncccc2COC(=O)Nc2c(C)cccc2C)cc1	LASV entry inh 2.82µM
Cc1ccc(NC(C(=O)c2ccccc2)c2ccccc2)cc1 (stereo not drawn)	MARV entry inh inconclusive, HCMV inh -100, LASV entry inh inconclusive
Cc1nc2ccccc2c2oc(C(=O)N3CC(C)CC(C)C3)cc12 (stereo not drawn)	FMDV inh inconclusive (no result: MARV entry inh, LASV entry inh)
CC(Sc1nn(-c2ccc(F)cc2)c(=S)s1)C(=O)c1c(N)n(C)c(=O)n(C)c1=O (stereo not drawn)	FMDV inh inconclusive
COC(=O)c1c(NC(=O)c2ccc(C)cc2)sc(Cc2ccccc2)c1C	none
O=C(c1ccc2ccccc2c1)C1CCCN(C(=O)c2cccnc2)C1 (stereo not drawn)	FMDV inh inconclusive
Cc1cccc(N2CCN(C(=O)c3cn4ccccc4n3)CC2C)c1 (stereo not drawn)	MARV entry inh inconclusive, HCMV inh -61.5, FMDV inh inconclusive
Cn1c(CN2CCCCC2)nc2cc(NC(=O)c3ccccc3)ccc21	HCMV inh -60
NC(=O)CSCc1cccc(Br)c1	none
COc1ccc(OC)c(C2C(C(=O)N(C)C)=C(C)Nc3nc4ccccc4n32)c1 (stereo not drawn)	none
CSc1ccc(C2c3[nH]c4ccccc4c3CCN2C(=O)CCc2ccccc2)cc1 (stereo not drawn)	HCMV inh -79, LASV entry inh 2.5µM (no result: MARV entry inh)
Cc1ccc(CN2C3CCCC2CC(NC(=S)NCc2ccccc2)C3)cc1 (stereo not drawn)	MARV entry inh inconclusive, HCMV inh -67, LASV entry inh inconclusive
COc1ccccc1NS(=O)(=O)c1cccc(NC(=O)c2ccc3ccccc3n2)c1	MARV entry inh inconclusive, HCMV inh -79, LASV entry inh inconclusive
O=C(COc1ccc(Cl)cc1Cl)NC(=O)N1CCCCC1	MARV entry inh inconclusive, LASV entry inh inconclusive (no result: FMDV inh)
COc1ccc(/C=C/C(=O)O)cc1O	none (no result: MARV entry inh, LASV entry inh)
COc1cccc(NC(=O)CSC2=Nc3ccccc3C3=NC(CCC(=O)NCCc4ccccc4)C(=O)N23)c1 (stereo not drawn)	HCMV inh -68, FMDV inh inconclusive (no result: MARV entry inh)
Cc1nc(N)c(C#N)c(-c2cccnc2)c1C	HCMV inh -70.4
N#Cc1c(CSCC(=O)O)cc(=O)n2c1[nH]c1ccccc12	none (no result: MARV entry inh, LASV entry inh)
COc1ccccc1CN1C(=O)c2ccncc2C1=O	none
COc1ccc(-c2cn[nH]c2-c2ccc(OCc3ccccc3)cc2O)cc1	MARV entry inh inconclusive, HCMV inh -71.4, LASV entry inh 3.55µM
CC(=O)Nc1cccc(NS(=O)(=O)Cc2ccc(Cl)cc2)c1	HCMV inh -66
COc1cccc(-c2cc(N3CCN(C(=O)c4ccoc4)CC3)n3nc(-c4cccc(Cl)c4)cc3n2)c1	HCMV inh -94 (no result: MARV entry inh, LASV entry inh)
Cc1ccc(-n2ccnc(SCC(=O)NC3CCCC3)c2=O)cc1F	none
COc1cccc(C(=O)Nc2ccccc2C(=O)N2CCCC2)c1	none
CN1CCN(Cc2c(C(=O)N/N=C/c3cccc(Br)c3)nnn2-c2nonc2N)CC1	HCMV inh -60 (no result: MARV entry inh, LASV entry inh)
Cc1ccccc1CS(=O)(=O)c1nnc([C@H](Cc2ccccc2)NC(=O)OC(C)(C)C)o1	MARV entry inh inconclusive, LASV entry inh inconclusive, FMDV inh 28µM
Cc1ccc(C2NC(=S)NC3=C2C(=O)CCC3)cc1 (stereo not drawn)	none
CCC(C)[C@@H](NC(=O)OC(C)(C)C)c1nnc(S(=O)(=O)Cc2cccc(C)c2)o1 (stereo partly drawn)	MARV entry inh inconclusive, LASV entry inh inconclusive, FMDV inh 32µM
O=C(NCCc1c[nH]c2ccccc12)/C(=C\c1cccnc1)NC(=O)c1ccco1	MARV entry inh inconclusive
CC(C#N)Sc1ccc(S(=O)(=O)N2CCCCC2)cn1 (stereo not drawn)	FMDV inh inconclusive (no result: MARV entry inh, LASV entry inh)
C[C@@H](CN1CCC(Cc2ccccc2)CC1)[C@@H](O)c1ccc(O)cc1	MARV entry inh inconclusive, LASV entry inh inconclusive
CCCNC(=O)CCn1nc(-c2ccc(Cl)cc2)c2ccccc2c1=O	MARV entry inh inconclusive
Cc1cccc(Cn2c(=O)n(CCc3ccccc3)c(=O)c3sc4ccccc4c32)c1	HCMV inh -95
Cc1ccc(C(=O)Nc2cccc(C(F)(F)F)c2)cc1Nc1ccccn1	none (no result: MARV entry inh, LASV entry inh)
C[C@@H]1CN([C@H](C)CO)C(=O)c2cc(NS(=O)(=O)c3ccccc3)ccc2O[C@@H](C)CCCCO[C@@H]1CN(C)Cc1ccccc1	none (no result: MARV entry inh, LASV entry inh, FMDV inh)
N#Cc1c(NC(=O)CCCC(=O)O)sc2c1CCCCC2	MARV entry inh 1.2µM, LASV entry inh 8.2µM
O=c1c2cc(Br)ccc2nc(-c2ccc([N+](=O)[O-])cc2)n1O	MARV entry inh inconclusive
O=C(O)CCn1cc(/C=C/C(=O)c2ccc(Cl)cc2)c(-c2ccc(Br)cc2)n1	FMDV inh 16µM
CCCN=C1N(C)C[C@@H]2[C@@H]3C(=O)N(C)C(=O)[C@@H]3[C@](CC)(C(=O)OC)N12	none (no result: MARV entry inh, LASV entry inh)
Cc1nn(-c2ccccc2)c(C)c1/C=N/NC(=O)CSc1nnc(SCc2ccccc2Cl)s1	MARV entry inh inconclusive, LASV entry inh 2.06µM
Cn1c(=O)c2c(ncn2Cc2ccc(Cl)c(Cl)c2)n(C)c1=O	MARV entry inh inconclusive, HCMV inh -70, FMDV inh inconclusive
COc1cc(NC(=O)NCc2ccco2)ccc1-c1ccc(NC(=O)NCc2ccco2)cc1OC	MARV entry inh inconclusive, HCMV inh -66.7, LASV entry inh inconclusive
CCOc1ccc(S(=O)(=O)N2CN(c3cccc(C(C)=O)c3)c3nc4ccccc4nc32)cc1	HCMV inh -71, LASV entry inh inconclusive
